Measured values taken from PubChem BioAssay AID1671189 (National Center for Advancing Translational Sciences (NCATS), 2021).
The whole screen tested about 1,100 compounds, of which about 70 (6%) were called active. Roughly 22% stayed inconclusive and do not appear here. Calls follow the shape of the dose curve; as a rule, active = well fitted curve in the direction sought with a large enough effect; inconclusive = small, poorly fitted or top-dose-only effect, or another doubt; inactive = no such curve, though single readings can be large or run the other way. The sample as a whole holds a higher share of actives than the screen did.

target: Polyunsaturated fatty acid lipoxygenase ALOX12 (Homo sapiens) (UniProt P18054); assay: Confirmatory qHTS assay for inhibitors of human arachidonate 12S-lipoxygenase (ALOX12): Round 2; details: purified human 12-LOX, xylenol orange absorbance; series mostly up to 125 µM; activity change, negative = inhibition: at the top concentration
Sequence (P18054 whole entry, looked up): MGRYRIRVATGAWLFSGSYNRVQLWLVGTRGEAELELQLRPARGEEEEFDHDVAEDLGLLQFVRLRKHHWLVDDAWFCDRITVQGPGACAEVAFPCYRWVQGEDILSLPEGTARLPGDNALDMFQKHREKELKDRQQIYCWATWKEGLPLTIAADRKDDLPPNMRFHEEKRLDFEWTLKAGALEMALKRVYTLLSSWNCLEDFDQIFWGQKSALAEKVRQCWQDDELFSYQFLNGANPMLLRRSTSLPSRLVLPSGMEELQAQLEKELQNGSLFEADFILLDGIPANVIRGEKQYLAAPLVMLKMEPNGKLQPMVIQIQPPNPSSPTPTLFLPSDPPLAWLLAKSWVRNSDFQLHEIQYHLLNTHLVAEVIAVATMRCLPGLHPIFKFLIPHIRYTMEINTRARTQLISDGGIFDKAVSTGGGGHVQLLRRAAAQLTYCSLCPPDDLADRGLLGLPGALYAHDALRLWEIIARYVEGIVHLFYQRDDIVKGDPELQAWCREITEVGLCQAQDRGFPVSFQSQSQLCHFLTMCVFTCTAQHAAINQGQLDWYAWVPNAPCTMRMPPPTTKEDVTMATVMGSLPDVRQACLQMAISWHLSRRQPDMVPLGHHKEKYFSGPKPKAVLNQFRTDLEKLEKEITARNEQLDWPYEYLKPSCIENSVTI
Method in brief: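 Purified human enzyme (150 nM) in 25 mM Hepes, 0.01% Triton X-100, pH 7.0, preincubated 15 min with compound, then 40 uM arachidonic acid for 30 min at room temperature. Hydroperoxide detected by Fe-XO, read as 573/405 nm absorbance ratio.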
% is scaled to controls: 0 for no effect and ±100 for the full control effect; potency is read from the fitted curve at half-maximal effect.

SMILES | activity change, negative = inhibition | Potency
O=C1c2ccccc2CN1C1CCN(Cc2ccsc2)CC1 | -18.5% (inactive) | 
O=c1n(-c2cccc(Cl)c2)nc2n1CCN([S+](=O)([O-])c1cccs1)C2 | -15.3% (inactive) | 
O=C(NCC(F)(F)F)c1cc(C2CC2)nc2c1c(C1CCCN1)nn2-c1ccccc1 (centres undefined) | -27.3% (inactive) | 
C#CCN(C)C(=O)[C@@H]1CCCN1[C@H](CC(C)C)C(=O)NC | -7.98% [at 64.5 µM] (inactive) | 
O=C(C1CCCC1)N1CC2(CCN(Cc3ccc(Cl)cc3)C2)Cc2ccccc21 (centres undefined) |  | 6.22 µM (active)
CC(NC(=O)C1CCN(c2cc(C(F)(F)F)ncn2)CC1)c1ccccc1 (centres undefined) | 5.14% [at 64.5 µM] (inactive) | 
Cn1nc(C2CCNC2)c2c(C(=O)NCc3ccncc3)cc(C3CC3)nc21 (centres undefined) | -24.7% (inactive) | 
Cc1cc(C(=O)NC2CCNCC2)c2c(C3CCNCC3)noc2n1 | -7.39% (inactive) | 
Cc1n[nH]c(C)c1CN1CCC2(CC1)CCN(C1CCOCC1)CC2CO (centres undefined) | 6.52% [at 64.5 µM] (inactive) | 
COc1cccc(N2C(=O)NC(=NC3CCCCC3)C23CCCN([S+](=O)([O-])c2cccs2)C3)c1 (centres undefined) | -25.9% (inactive) | 
CCOC(=O)N1CCC(N2CCCC(CCC(=O)Nc3ccc(OC)c(Cl)c3)C2)CC1 (centres undefined) |  | 12.6 µM (active)
Cc1cc(C(=O)NC2CC2)c2c(C3CCNCC3)noc2n1 | -1.86% (inactive) | 
CCC(=O)NC(c1cc(Cl)c2cccnc2c1O)C(C)C (centres undefined) |  | 10.9 µM (active)
CN1CCC(C(=O)N2Cc3ccccc3OC3(CCN(C(=O)N(C)C)CC3)C2)CC1 | -22.8% (inactive) | 
CN1CC(=O)N(C2CCCNC2)Cc2c1ncnc2N1CCN(Cc2ccccc2)CC1 (centres undefined) | -24.9% (inactive) | 
COc1ccc(OC2CN(Cc3cccc4ccccc34)C2)cc1 | -3.44% (inactive) | 
O=[S+]([O-])(Nc1ccc(N2CCNCC2)cc1)c1ccc(NCc2ccc(Cl)cc2O)cc1 |  | 21.7 µM (active)
C[S+](=O)([O-])N1Cc2ccccc2CC2(CCCCN2CC2CCNCC2)C1 (centres undefined) | -4.25% (inactive) | 
OCC1CN(c2ncccn2)CC12CCN(Cc1cccc3[nH]ccc13)CC2 (centres undefined) | -5.1% [at 64.5 µM] (inactive) | 
CCc1nc2c(c(-c3ccc(OC)cc3)n1)CCN(Cc1ccc(OC)cc1)CC2 | -27.7% (inactive) | 
CNC(=O)[C@@H](C1CCCCC1)N1CCC[C@H]1C(=O)N1CCC1 |  | 15.8 µM (active)
Fc1ccc(OC2CN(Cc3ccc(C(F)(F)F)cc3)C2)cc1F | -5.08% (inactive) | 

SMILES | activity change, negative = inhibition | Potency
COc1ccccc1C(=O)N1CCn2c(nnc2C2CCNCC2)C1 | -23.8% (inactive) | 
O=C1NC2(Cc3ccccc31)CN(C(=O)c1ccc3c(c1)OCO3)C2 | -19.5% (inactive) | 
CC(=O)Nc1ccc(CN2CCC(c3nc4ccc(C)cc4c(=O)[nH]3)CC2)cc1 | -13.7% (inactive) | 
COc1ccc(CN2Cc3[nH]cnc3C[C@H]2C(=O)NCc2ccco2)cc1 | -22.1% (inactive) | 
NCC(=O)N1Cc2ccccc2CC2(CCCCN2CC2CCOCC2)C1 (centres undefined) | 2.3% (inactive) | 
COc1ccc(N2CC3CCC(C2)N3Cc2cccc(Cl)c2)cc1 | -10.1% (inactive) | 
O=Cc1cccc(N2CCN(C(=O)c3ccc4c(c3)OCO4)CC2=O)c1 | -11% (inactive) | 
COc1ccc(-c2cc(-c3cccc(CO)c3)cn3cncc23)cc1 |  | 28.2 µM (active)
Cn1nc(C2CCCN2)c2c(C(=O)NCc3cccs3)cc(C3CC3)nc21 (centres undefined) | -15.3% (inactive) | 
CCC(CC)Nc1ncnc2c1CN(C1CCCNCC1)C(=O)CN2C (centres undefined) | -2.09% (inactive) | 
Cc1ccc(NC(=O)N2Cc3[nH]cnc3C[C@H]2c2nc(-c3ccc4ccccc4c3)no2)cc1 | 3.35% [at 64.5 µM] (inactive) | 
CNCc1ccccc1Cl | -9.03% [at 233 µM] (inactive) | 
CN1CC(=O)N(C2CCNCC2)Cc2c(NC3CCCCCC3)ncnc21 | -12.8% (inactive) | 
C=CCn1cc(CN(Cc2ccco2)Cc2cccs2)c(C)n1 |  | 10 µM (active)
CNC(C)c1ccc(Oc2ccccc2)cc1 (centres undefined) | -25.5% (inactive) | 
O=C(c1ccccn1)N1CCn2c(nn(-c3ccc(Cl)cc3)c2=O)C1 | -8.97% (inactive) | 
COc1cccc(CNc2ncnc3c2CN(C2CCCNCC2)C(=O)CN3C)c1 (centres undefined) | -12.4% (inactive) | 
CC(C)NC(=O)N1CCC2(CC1)CN(C(=O)Cc1c[nH]c3ccccc13)CCO2 | -6.28% (inactive) | 
O=C1NCc2ccccc2CC12CCCN2Cc1ccsc1 (centres undefined) | -13.5% (inactive) | 
CCOC(=O)N1CCC(NC)CC1 | 6.82% (inactive) | 
CC(=O)N1CCC2(CC1)CN(C(=O)Cc1csc(N)n1)Cc1ccccc1O2 | 0.398% (inactive) | 
CN1CC(=O)N(C2CCCNCC2)Cc2c(NCC3CC3)ncnc21 (centres undefined) | -7.12% (inactive) | 

SMILES | activity change, negative = inhibition | Potency
Cn1nc(C2CCCN2)c2c(C(=O)NCc3ccc(F)cc3)cc(C3CC3)nc21 (centres undefined) | -19.8% (inactive) | 
CC(C)C(=O)N1Cc2ccccc2CC2(CCCCN2CC2CCNC2)C1 (centres undefined) | -15.4% (inactive) | 
Cn1nc(C2CCCNC2)c2c(C(=O)NCC(F)(F)F)cc(C3CC3)nc21 (centres undefined) | -21.6% (inactive) | 
O=C(NC1CCCCC1)N1Cc2[nH]cnc2C[C@H]1c1nc(-c2cccc([N+](=O)[O-])c2)no1 |  | 6.31 µM (active)
COc1ccc(-c2nc(C3CC3)nc3c2CN([S+](=O)([O-])c2ccccc2)CC3)cc1 | -25.8% (inactive) | 
O=S(=O)(Nc1ncc(CN2CC[C@H]3CNC[C@H]32)cn1)c1ccccc1 | -2.77% [at 64.5 µM] (inactive) | 
COc1ccc(CNc2ncnc3c2CN(C2CCNCC2)C(=O)CN3C)cc1 | -18.4% (inactive) | 
O=C(c1ccccc1F)N1CCn2c(nnc2C2CCNCC2)C1 | -11.9% (inactive) | 
CCOc1ccccc1CN1CCCCC12Cc1ccccc1CNC2=O (centres undefined) | -12.7% (inactive) | 
COc1ccc(Nc2cnc3ccc(-c4cccc(CO)c4)nn23)cc1OC | -2.32% [at 64.5 µM] (inactive) | 
Cc1cc(C)cc(-c2ccc(CN3CCCC(c4nc5ccc(F)cc5c(=O)[nH]4)C3)cc2)c1 (centres undefined) | -20.9% (inactive) | 
COc1ccccc1-c1ccc(CN2CCCC(c3nc4ccc(F)cc4c(=O)[nH]3)C2)cc1 (centres undefined) | -29.2% (inactive) | 
CC(=O)NC1(C)CCN(Cc2cnc(-c3ccccc3OCc3ccccc3)s2)CC1 |  | 4.47 µM (active)
OCC1CN(Cc2ccc(Cl)cc2)CC12CCNCC2 (centres undefined) | -4.83% [at 64.5 µM] (inactive) | 
O=C1Nc2ccccc2CN(C/C=C/c2ccccc2)C12CCNC2 (centres undefined) | -25.1% (inactive) | 
Cc1ccc2nc(C3CCCN(Cc4ccccc4)C3)[nH]c(=O)c2c1 (centres undefined) | -22% (inactive) | 
CN1CC(=O)N(C2CCCNCC2)Cc2c1ncnc2N1CCCC(O)C1 (centres undefined) | -10.7% (inactive) | 
O=C(O)CCC(=O)N1Cc2ccccc2CC2(CCCN2CC2CCNC2)C1 (centres undefined) | -22.5% (inactive) | 
CCC(=O)N1Cc2ccccc2CC2(CCCN(CC3CCNCC3)C2)C1 (centres undefined) | -7.83% (inactive) | 
O=[S+]([O-])(c1ccccc1)N1CC(Oc2ccc(F)c(F)c2)C1 | -14.7% (inactive) | 
